We go through ten compounds from PubChem BioAssay (NCI).

Test [1] can be described thus: NCI Yeast Anticancer Drug Screen. Data for the rad50 strain (AID 155).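 Note: 0% = growth of vehicle-only cultures of the same strain.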 The following applies: S. cerevisiae rad50 strain growth inhibition, active compounds read high. In short, it runs like this: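 Cells are treated with compound, grown, and their growth is then scored against vehicle-only cultures of the same repair-deficient yeast strain.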
Test [2] in a line: NCI Yeast Anticancer Drug Screen. Data for the mec2-1 strain (AID 157). The following applies: S. cerevisiae mec2-1 strain, active compounds read high. The method in brief: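 Cells of the genetically defined mec2-1 yeast strain are incubated with test compound. Inhibition of growth is calculated against vehicle-treated controls.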
Test [3] is described as follows: NCI Yeast Anticancer Drug Screen. Data for the sgs1 mgt1 strain (AID 161).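 Note: 0% = growth of cultures given vehicle only.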 The following applies: S. cerevisiae sgs1 mgt1 strain, active compounds read high. In short, it runs like this: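 Test agents were incubated with a DNA-repair-mutant yeast strain. Growth was then read and compared against vehicle-treated controls.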
A short description of test [4]: NCI Yeast Anticancer Drug Screen. Data for the cln2 rad14 strain (AID 165).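 Note: 0% = growth equal to vehicle treated cultures.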 The following applies: S. cerevisiae cln2 rad14 strain, active compounds read high. In short, it runs like this: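 The screen exposed genetically defined yeast (cln2 rad14) to test compounds and scored growth inhibition relative to vehicle-treated controls.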
Test [5] is described as follows: NCI Yeast Anticancer Drug Screen. Data for the bub3 strain (AID 167). The following applies: S. cerevisiae bub3 mutant strain, active compounds read high. The method in brief:
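Part of a panel of yeast mutants defective in DNA damage repair or cell cycle regulation. Each strain is grown with compound, and inhibition is calculated relative to solvent-treated cultures.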

Test [6] is described as follows: NCI Yeast Anticancer Drug Screen. Data for the mlh1 rad18 strain (AID 175). The following applies: S. cerevisiae mlh1 rad18 strain growth inhibition, active compounds read high. In short, it runs like this:
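Compound-treated yeast growth, normalised to vehicle controls. Strain bears defined DNA repair mutations.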

Where [7] appears, read: at 5.0 µM (retest, dose inferred, filed as 0.5).
Where [8] appears, read: at 50.0 µM (retest, dose inferred, filed as 5.0).

Each structure is given as a SMILES string. Compounds without any hit were thinned out: in the full panel of roughly 79,000, 15% have a hit. Unmarked numbers belong to inactive results. Calls of active or inactive are those of the source. Cut-off read from the data, not from the text of the source: active = growth inhibition above about 70%; inactive = the rest.

In the case of `N#CC(C#N)=C/C=C/c1c(Cl)cccc1Cl`, the growth inhibition is 7% in test [1] (setting [7]); 41% in test [1] (setting [8]); 71.2% (active) in test [1] (at 50.0 µM); 15% in test [2] (setting [7]); 58% in test [2] (setting [8]); 46.9% in test [2] (at 50.0 µM). In addition, the growth inhibition was 11% in test [3] (setting [7]); 78% (active) in test [3] (setting [8]); 58.9% in test [3] (at 50.0 µM); 29% in test [4] (setting [7]); 68% in test [4] (setting [8]); 76.8% (active) in test [4] (at 50.0 µM). Moreover, the growth inhibition is 25% in test [5] (setting [7]); 79% (active) in test [5] (setting [8]); 69.6% in test [5] (at 50.0 µM); 8% in test [6] (setting [7]); 66% in test [6] (setting [8]); 57.1% in test [6] (at 50.0 µM).

As to `O=C(O)/C(=C\c1ccc(O)cc1)c1cccc2ccccc12`, the growth inhibition in test [1] (setting [7]) was 31%; in test [1] (setting [8]), 18%; in test [1] (at 50.0 µM), 45.3%; in test [2] (setting [7]) it was -2%; in test [2] (setting [8]), 36%; in test [2] (at 50.0 µM) it was 37.6%. The growth inhibition was -2% in test [3] (setting [7]); 12% in test [3] (setting [8]); 5.5% in test [3] (at 50.0 µM); 3% in test [4] (setting [7]); 27% in test [4] (setting [8]); 76.2% (active) in test [4] (at 50.0 µM). Moreover, the growth inhibition in test [5] (setting [7]) is -21%; in test [5] (setting [8]), 22%; in test [5] (at 50.0 µM) it was 61.5%; in test [6] (setting [7]) it was -4%; in test [6] (setting [8]), 49%; in test [6] (at 50.0 µM) it was 48%.

On to `CCCCCCCCCCCCCCCCNCCCN(C)CCCN`, for which the growth inhibition is -1% in test [1] (setting [7]); 98% (active) in test [1] (setting [8]); 88.5% (active) in test [1] (at 50.0 µM); -19% in test [2] (setting [7]); 98% (active) in test [2] (setting [8]); 93.5% (active) in test [2] (at 50.0 µM). Also, the growth inhibition in test [3] (setting [7]) is 2%; in test [3] (setting [8]) it was 97% (active); in test [3] (at 50.0 µM), 93.3% (active); in test [4] (setting [7]), -26%; in test [4] (setting [8]) it was 97% (active); in test [4] (at 50.0 µM) it was 92% (active). Moreover, the growth inhibition in test [5] (setting [7]) is -26%; in test [5] (setting [8]), 97% (active); in test [5] (at 50.0 µM), 92.4% (active); in test [6] (setting [7]) it was -68%; in test [6] (setting [8]) it was 97% (active); in test [6] (at 50.0 µM), 90.3% (active).

`N=C(N)c1ccc(Nc2ccc(C(=N)N)cc2)cc1`: the growth inhibition was 20% in test [1] (setting [7]); 5% in test [1] (setting [8]); 91.2% (active) in test [1] (at 50.0 µM); 30% in test [2] (setting [7]); -7% in test [2] (setting [8]); 86.3% (active) in test [2] (at 50.0 µM). The growth inhibition is 19% in test [3] (setting [7]); 9% in test [3] (setting [8]); 90% (active) in test [3] (at 50.0 µM); 1% in test [4] (setting [7]); 14% in test [4] (setting [8]); 72.2% (active) in test [4] (at 50.0 µM). The growth inhibition in test [5] (setting [7]) is 21%; in test [5] (setting [8]) it was 56%; in test [5] (at 50.0 µM), 97.8% (active); in test [6] (setting [7]), 14%; in test [6] (setting [8]), 39%; in test [6] (at 50.0 µM), 91% (active).

Regarding `O=C1C2CCCC3CCCC(C(=O)N1O)C32` (stereo not given), the growth inhibition was 89% (active) in test [1] (setting [7]); 96% (active) in test [1] (setting [8]); 91.9% (active) in test [1] (at 50.0 µM); 90% (active) in test [2] (setting [7]); 98% (active) in test [2] (setting [8]); 93% (active) in test [2] (at 50.0 µM). Also, the growth inhibition in test [3] (setting [7]) is 70% (active); in test [3] (setting [8]), 94% (active); in test [3] (at 50.0 µM), 93.5% (active); in test [4] (setting [7]), 52%; in test [4] (setting [8]), 69%; in test [4] (at 50.0 µM), 74.7% (active). The growth inhibition in test [5] (setting [7]) was 93% (active); in test [5] (setting [8]), 97% (active); in test [5] (at 50.0 µM) it was 92% (active); in test [6] (setting [7]) it was 87% (active); in test [6] (setting [8]), 97% (active); in test [6] (at 50.0 µM), 90.3% (active).

For `O=C(O)c1c2c(c(O)c3c1CN(C1CCCCC1)CO3)OCN(C1CCCCC1)C2`, the growth inhibition in test [1] (setting [7]) was 8%; in test [1] (setting [8]) it was 35%; in test [1] (at 50.0 µM), 50.4%; in test [2] (setting [7]) it was 3%; in test [2] (setting [8]), 8%; in test [2] (at 50.0 µM) it was 53.1%. Moreover, the growth inhibition was 4% in test [3] (setting [7]); 25% in test [3] (setting [8]); 72.1% (active) in test [3] (at 50.0 µM); -17% in test [4] (setting [7]); 5% in test [4] (setting [8]); 73.7% (active) in test [4] (at 50.0 µM). The growth inhibition in test [5] (setting [7]) is 2%; in test [5] (setting [8]), 11%; in test [5] (at 50.0 µM), 32.1%; in test [6] (setting [7]) it was 0%; in test [6] (setting [8]) it was 25%; in test [6] (at 50.0 µM), 83.8% (active).

With `CCCC#CCCOC(=O)c1cc([N+](=O)[O-])cc([N+](=O)[O-])c1`, the growth inhibition in test [1] (setting [7]) is 3%; in test [1] (setting [8]) it was 97% (active); in test [1] (at 50.0 µM), 99.2% (active); in test [2] (setting [7]), 5%; in test [2] (setting [8]), 99% (active); in test [2] (at 50.0 µM), 98.5% (active). The growth inhibition in test [3] (setting [7]) is 12%; in test [3] (setting [8]), 99% (active); in test [3] (at 50.0 µM), 99.5% (active); in test [4] (setting [7]), -7%; in test [4] (setting [8]), 76% (active); in test [4] (at 50.0 µM) it was 98.9% (active). Further, the growth inhibition in test [5] (setting [7]) was -11%; in test [5] (setting [8]), 96% (active); in test [5] (at 50.0 µM), 99.4% (active); in test [6] (setting [7]), 5%; in test [6] (setting [8]), 98% (active); in test [6] (at 50.0 µM) it was 98.5% (active).

In the case of `O=C(CS)Nc1ccccc1`, the growth inhibition in test [1] (setting [7]) is 13%; in test [1] (setting [8]), 89% (active); in test [1] (at 50.0 µM), 65.4%; in test [2] (setting [7]), 18%; in test [2] (setting [8]), 91% (active); in test [2] (at 50.0 µM), 57.2%. For the same compound, the growth inhibition is 14% in test [3] (setting [7]); 93% (active) in test [3] (setting [8]); 61.1% in test [3] (at 50.0 µM); 9% in test [4] (setting [7]); 87% (active) in test [4] (setting [8]); 47.5% in test [4] (at 50.0 µM). Also, the growth inhibition was 3% in test [5] (setting [7]); 84% (active) in test [5] (setting [8]); 56.2% in test [5] (at 50.0 µM); 16% in test [6] (setting [7]); 95% (active) in test [6] (setting [8]); 84.1% (active) in test [6] (at 50.0 µM).

`CC(C)(C)CC(C)(C)NCc1cc(Cl)cc(Cc2cc(Cl)ccc2O)c1O`: the growth inhibition was 10% in test [1] (setting [7]); 97% (active) in test [1] (setting [8]); 28.9% in test [1] (at 50.0 µM); 9% in test [2] (setting [7]); 98% (active) in test [2] (setting [8]); 46% in test [2] (at 50.0 µM). In addition, the growth inhibition was 8% in test [3] (setting [7]); 98% (active) in test [3] (setting [8]); 48.7% in test [3] (at 50.0 µM); -4% in test [4] (setting [7]); 94% (active) in test [4] (setting [8]); 16.8% in test [4] (at 50.0 µM). Further, the growth inhibition is 4% in test [5] (setting [7]); 98% (active) in test [5] (setting [8]); 20.4% in test [5] (at 50.0 µM); 19% in test [6] (setting [7]); 98% (active) in test [6] (setting [8]); 78.7% (active) in test [6] (at 50.0 µM).

For `O=C(C(=O)n1ncc(Cl)c(Cl)c1=O)n1ncc(Cl)c(Cl)c1=O`, the growth inhibition in test [1] (setting [7]) was 5%; in test [1] (setting [8]), 7%; in test [1] (at 50.0 µM), 18.6%; in test [2] (setting [7]), -5%; in test [2] (setting [8]) it was 10%; in test [2] (at 50.0 µM), 70.9% (active). Also, the growth inhibition in test [3] (setting [7]) is 5%; in test [3] (setting [8]) it was 8%; in test [3] (at 50.0 µM), 44.9%; in test [4] (setting [7]), -6%; in test [4] (setting [8]), -15%; in test [4] (at 50.0 µM) it was 13.8%. For the same compound, the growth inhibition in test [5] (setting [7]) was -2%; in test [5] (setting [8]), -1%; in test [5] (at 50.0 µM) it was 36.9%; in test [6] (setting [7]), 0%; in test [6] (setting [8]), 3%; in test [6] (at 50.0 µM), 65.9%.
